Shown are actives, neighbours in structure and some others; about 0.56% of the full set was active somewhere.
EPAC2 antagonist = antagonists of human EPAC2 | Q8WZA2 | EPAC2 GEF exchange of Rap1B-BODIPY-GDP, fluorescence | Potency, µM (titrated, usually from 114 µM), most hits filed as inhibitors | 360,000 compounds, 0.18% hits | AID 720708; note: nearly all actives have a fitted effect of over 45% in size
EPAC1 antag = EPAC1 (human) antagonism; O95398; 360,000 compounds, 0.14% hits; Potency, µM (highest dose often 115 µM), hits mostly inhibitors; EPAC1 GEF assay, Rap1b-BODIPY-GDP exchange fluorescence; AID 720709; note: nearly all actives have a fitted effect of over 50% in size
EPAC1 ag = agonists of human EPAC1 | O95398 | EPAC1 agonist qHTS, biochemical assay; response scale: 100% = response to 6.5 mM cAMP | Potency, µM (series often up to 154 µM), most hits filed as activators | 360,000 compounds, 0.073% hits; note: nearly all actives have a fitted effect of over 60% in size
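Read-out is the fluorescence drop as BODIPY-GDP leaves Rap1B (480 nm excitation, 540 nm emission), recorded every 5 minutes over 30 minutes. Reactions held 100 nM EPAC1, 250 nM Rap1B–BODIPY-GDP and 50 uM GDP, with 6.5 mM cAMP setting full activation.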
EPAC2 ag = activates human EPAC2 exchange factor | Q8WZA2 | EPAC2 activation, biochemical qHTS; response scale: 100% = 6.5 mM cAMP response | Potency, µM (series often up to 154 µM), hits mostly activators | 360,000 compounds, 0.079% hits; note: nearly all actives have a fitted effect of over 50% in size
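Compounds were titrated in qHTS against a Rap1B-BODIPY-GDP (250 nM) complex with EPAC2 (100 nM) and GDP (50 uM). BODIPY-GDP release tracked at 480/540 nm over 30 min at room temperature, normalized to 6.5 mM cAMP.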
USP1 inh = USP1/UAF1 (human) deubiquitinase inhibition. O94782. recombinant USP1/UAF1, Ub-Rhodamine cleavage fluorescence. Potency, µM (highest dose often 57.1 µM), usual class: inhibitors. 390,000 compounds, 0.23% hits. AID 743255; note: nearly all actives have a fitted effect of over 60% in size
Target sequence (O94782 whole entry, looked up): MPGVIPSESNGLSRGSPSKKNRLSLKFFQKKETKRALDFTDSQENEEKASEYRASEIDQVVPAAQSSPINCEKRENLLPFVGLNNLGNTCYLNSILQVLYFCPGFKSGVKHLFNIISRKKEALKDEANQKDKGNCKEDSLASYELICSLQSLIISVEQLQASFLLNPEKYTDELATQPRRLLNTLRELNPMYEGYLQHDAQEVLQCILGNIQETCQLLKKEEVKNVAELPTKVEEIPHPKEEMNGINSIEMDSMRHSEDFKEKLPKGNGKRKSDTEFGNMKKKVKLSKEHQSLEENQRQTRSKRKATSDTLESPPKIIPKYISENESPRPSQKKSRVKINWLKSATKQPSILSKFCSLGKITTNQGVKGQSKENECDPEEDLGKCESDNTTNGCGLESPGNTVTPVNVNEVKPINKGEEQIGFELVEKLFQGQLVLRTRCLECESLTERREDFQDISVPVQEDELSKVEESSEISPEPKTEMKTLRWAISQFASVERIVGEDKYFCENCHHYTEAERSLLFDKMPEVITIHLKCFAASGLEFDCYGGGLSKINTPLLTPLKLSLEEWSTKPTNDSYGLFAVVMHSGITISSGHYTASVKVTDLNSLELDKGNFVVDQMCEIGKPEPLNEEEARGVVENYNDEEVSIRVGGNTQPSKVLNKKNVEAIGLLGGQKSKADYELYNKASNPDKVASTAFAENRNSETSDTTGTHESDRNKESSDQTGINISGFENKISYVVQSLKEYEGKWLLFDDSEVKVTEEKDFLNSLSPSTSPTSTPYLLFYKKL
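USP1/UAF1 complex (1 nM) preincubated 15 min at room temperature with compound, then Ub-Rho substrate (150 nM final) added. Kinetic fluorescence at 480/540 nm over 6 reads at 60 s intervals; 50 mM HEPES pH 7.8, 0.5 mM EDTA, 0.1 mg/ml BSA, 1 mM TCEP, 0.01% Tween-20.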
LDHA block = inhibitors of human lactate dehydrogenase A; P00338; purified LDHA, NADH/diaphorase-resazurin fluorescence; stronger effect = lower value; activity change, % (values are at about 110 or 230 µM); 480,000 compounds, 0.15% hits; in the data active = activity change below about -30%; inconclusive = mostly about -25% to -30%
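Human LDH5 at 2 nM final in Tris HCl pH 7.4 with 0.06 mM NADH and 0.2 mM pyruvate, reacted 5 minutes at room temperature. Remaining NADH coupled via diaphorase/resazurin; resorufin fluorescence read at 0 and 20 minutes, normalized to enzyme-free and DMSO wells.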
Each line names hits and unclear results; the compound was inactive in the other large screens. Unless noted, calls come from the whole dose curve; as a rule, active = well fitted curve in the direction sought with a large enough effect; inconclusive = small, poorly fitted or top-dose-only effect, or another doubt; inactive = no such curve, though single readings can be large; an effect the other way counts as inactive or inconclusive.

O=C(/C=C/c1ccc(-c2ccccc2Cl)o1)c1ccc(Cl)cc1	none (no result: EPAC2 antagonist, EPAC1 antag, EPAC1 ag, EPAC2 ag, USP1 inh)
NS(=O)(=O)c1ccc(NC2=CC(=O)C(=O)c3ccccc32)cc1	EPAC2 antagonist inconclusive, EPAC1 antag inconclusive, USP1 inh 8.9µM
O=C(NCC1CCCO1)C(Cc1ccccc1)N1C(=O)C2C3C=CC(C4CC34)C2C1=O (stereo unspecified)	none
O=C1NC(=S)S/C1=C\c1cccc([N+](=O)[O-])c1	EPAC2 antagonist 50.1µM, EPAC1 antag inconclusive, USP1 inh inconclusive
O=C1CC(N2CCN(S(=O)(=O)c3ccccc3F)CC2)C(=O)N1c1ccccc1F (stereo unspecified)	LDHA block -34.9
CC(Oc1ccccc1)c1nn2c(=O)c3ccccc3nc2s1 (stereo unspecified)	none (no result: EPAC2 antagonist, EPAC1 antag, EPAC1 ag, EPAC2 ag, USP1 inh)
COc1ccc(-c2nc3cc(NC(=O)c4ccccc4)ccc3o2)cc1	LDHA block -38.8 (no result: EPAC2 antagonist, EPAC1 antag, EPAC1 ag, EPAC2 ag, USP1 inh)
Cc1cc(NC2=CC(=O)C(=O)c3ccccc32)no1	EPAC2 antagonist inconclusive, EPAC1 antag inconclusive, USP1 inh 2.5µM
COC(=O)c1cc(Br)c(=O)n(CCc2ccc(F)cc2)c1	EPAC2 antagonist 28.2µM
O=C1NC(=S)S/C1=C\c1ccc(SCc2ccco2)o1	EPAC2 antagonist 45µM, EPAC1 antag inconclusive, USP1 inh inconclusive
Cc1c(C)c2c(C)nn(-c3ccccc3)c2[nH]c1=O	none
CCOc1ccc(/C(=N/O)C(C)NO)cc1 (stereo unspecified)	none (no result: EPAC2 antagonist, EPAC1 antag, EPAC1 ag, EPAC2 ag, USP1 inh)
Cc1cc(/C=C2\SC(=S)NC2=O)cc(C)c1O	EPAC2 antagonist 15.8µM, EPAC1 antag inconclusive
CN(C)CCCNCC(=O)Nc1ccccc1N1CCOCC1	LDHA block -32.4
CCCCC#Cc1ccc(C(=O)NNC(=O)Nc2ccccc2)o1	LDHA block -39.2
COCCCn1c(=O)/c(=C\c2ccccc2OC(C)C)s/c1=C(/C#N)C(=O)Nc1ccc(C(=O)O)cc1	EPAC1 ag 112µM
CC(=O)Nc1ccc(NC2=CC(=O)c3ccccc3C2=O)cc1	none
CCN(CC)c1ccc2cc(C(C)=O)c(=O)oc2c1	EPAC1 ag inconclusive, EPAC2 ag inconclusive, USP1 inh inconclusive
COc1ccccc1NC(=O)COC(=O)c1ccc([N+](=O)[O-])s1	EPAC2 antagonist inconclusive, EPAC1 antag 11µM, USP1 inh 14µM
O=C(CSc1ccc(F)cc1)c1ccc2c(c1)-c1ccccc1C2	none (no result: EPAC2 antagonist, EPAC1 antag, EPAC1 ag, EPAC2 ag, USP1 inh)
COc1cc(/C=C/C(=O)C2C(=O)C=C(C)OC2=O)cc(Cl)c1OC(F)F (stereo unspecified)	none (no result: EPAC2 antagonist, EPAC1 antag, EPAC1 ag, EPAC2 ag, USP1 inh)
Cc1cc(/C=C2\SC(=S)NC2=O)c(C)n1C	EPAC1 antag inconclusive
COc1ccc(C(CC(=O)N2CCCC2)c2c(OC)cc(OC)c3c(-c4ccccc4)cc(=O)oc23)cc1 (stereo unspecified)	EPAC2 antagonist inconclusive, EPAC1 antag inconclusive
CC(C(=O)N(C)C)S(=O)(=O)Cc1cccc(Br)c1 (stereo unspecified)	none (no result: EPAC2 antagonist, EPAC1 antag, EPAC1 ag, EPAC2 ag, USP1 inh)
Cc1cc(Oc2ccc(Br)cc2)nc(SCC(=O)c2ccccc2)n1	none
O=C(Cc1ccccc1)Nc1ccccc1N1CCOCC1	none
CCN(CC)c1ccc2cc(C(=O)Nc3ccccn3)c(=O)oc2c1	EPAC2 ag 100µM, USP1 inh inconclusive
COc1ccc(S(=O)(=O)NC(CCSC)C(=O)NC2CCCCC2)cc1 (stereo unspecified)	EPAC1 antag 50.1µM
COC(=O)C(CCSC)NC(=O)N(C1CCCCC1)C1CCCCC1 (stereo unspecified)	none (no result: EPAC2 antagonist, EPAC1 antag, EPAC1 ag, EPAC2 ag, USP1 inh)
COc1cc(-c2c(CCO)sc3ccccc23)cc(OC)c1OC	EPAC2 antagonist 47.4µM (no result: USP1 inh)
CCN(C(=O)Cn1nc(C(=O)O)c2ccccc2c1=O)c1ccccc1	none (no result: EPAC2 antagonist, EPAC1 antag, EPAC1 ag, EPAC2 ag, USP1 inh)
c1cc2nc(C34CC5CC(CC(C5)C3)C4)[nH]c2cn1	LDHA block -32.6
CN(C(=O)c1cccc(NC(=O)Cc2ccc(NC(=O)C3CCN(C(=O)c4ccccc4)CC3)cc2)c1)C1CCCCC1	none
